Laboratory results: PubChem BioAssay (NCI)
Compounds without any hit were thinned out: in the full panel of roughly 83,000, 20% have a hit.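 In brief: 96-well plates, 48 h treatment, single concentration, percent growth endpoint.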 Calls of active or inactive are those of the source. How the source made its calls: active means growth percent below 10; inactive means the rest.

Columns and labels:
Experiment in all cases: NCI-60 one-dose screen, 48 h (100 = growth as untreated, 0 = no growth, -100 = all killed)
Details in all cases: 10 µM
K-562 leukemia = tested on: K-562 leukemia
MDA-MB-231 breast = tested on: MDA-MB-231 breast
RXF 393 renal = tested on: RXF 393 renal
SF-268 CNS = tested on: SF-268 CNS
SF-295 CNS = tested on: SF-295 CNS
SF-539 CNS = tested on: SF-539 CNS
UACC-257 melanoma = tested on: UACC-257 melanoma
M14 melanoma = tested on: M14 melanoma
HCT-15 colon = tested on: HCT-15 colon
HT29 colon = tested on: HT29 colon
SNB-75 CNS = tested on: SNB-75 CNS
SNB-19 CNS = tested on: SNB-19 CNS
U251 CNS = tested on: U251 CNS
PC-3 prostate = tested on: PC-3 prostate
SK-MEL-5 melanoma = tested on: SK-MEL-5 melanoma
UACC-62 melanoma = tested on: UACC-62 melanoma
LOX IMVI melanoma = tested on: LOX IMVI melanoma
SK-MEL-28 melanoma = tested on: SK-MEL-28 melanoma
SK-MEL-2 melanoma = tested on: SK-MEL-2 melanoma

Measured: growth

COc1ccc(-c2nc3sc(C4CC4)nn3c2/C=C2/C(=O)Nc3ccc(OC)cc32)cc1
active: SNB-75 CNS -2.41%
inactive: K-562 leukemia 74.3% | MDA-MB-231 breast 58.4% | RXF 393 renal 63.9% | SF-268 CNS 75.8% | SF-295 CNS 82.8% | SF-539 CNS 25.1% | UACC-257 melanoma 55.2% | M14 melanoma 63.8% | HCT-15 colon 76.9% | HT29 colon 73.2% | SNB-19 CNS 66.8% | U251 CNS 72.8% | PC-3 prostate 58.1% | SK-MEL-5 melanoma 52.8% | UACC-62 melanoma 44% | LOX IMVI melanoma 52.1% | SK-MEL-28 melanoma 24.9% | SK-MEL-2 melanoma 49.6%

CCN(CC)CCOc1nc2ccc(OC)cc2c2c1-c1ccc(OC)cc1C2=O
active: K-562 leukemia -43.5% | RXF 393 renal 4.4% | SF-295 CNS -2.73% | UACC-257 melanoma -52.8% | M14 melanoma -83.3% | HCT-15 colon -59.4% | HT29 colon -61.4% | SNB-75 CNS -1.45% | U251 CNS -87.9% | PC-3 prostate -0.151% | SK-MEL-5 melanoma -36.1% | LOX IMVI melanoma -74.6% | SK-MEL-28 melanoma -12.6%
inactive: MDA-MB-231 breast 20.5% | SF-268 CNS 17.3% | SF-539 CNS 28.8% | SNB-19 CNS 33.5% | UACC-62 melanoma 36% | SK-MEL-2 melanoma 20.8%

CC(=O)c1cc(Br)ccc1O
inactive: K-562 leukemia 103% | MDA-MB-231 breast 108% | RXF 393 renal 109% | SF-268 CNS 112% | SF-295 CNS 95.3% | SF-539 CNS 97.1% | UACC-257 melanoma 113% | M14 melanoma 104% | HCT-15 colon 101% | HT29 colon 116% | SNB-75 CNS 106% | SNB-19 CNS 109% | U251 CNS 108% | PC-3 prostate 93.5% | SK-MEL-5 melanoma 104% | UACC-62 melanoma 104% | LOX IMVI melanoma 103% | SK-MEL-28 melanoma 105% | SK-MEL-2 melanoma 106%

CC(C)=CCc1ccc(O)c(=O)cc1C(C)C
inactive: K-562 leukemia 11.1% | MDA-MB-231 breast 52.4% | RXF 393 renal 12.7% | SF-268 CNS 13.7% | SF-539 CNS 20% | UACC-257 melanoma 13.6% | HCT-15 colon 38.1% | HT29 colon 28.5% | SNB-75 CNS 12.7% | SNB-19 CNS 41% | PC-3 prostate 43.7% | UACC-62 melanoma 14.3% | LOX IMVI melanoma 22% | SK-MEL-28 melanoma 34.5% | SK-MEL-2 melanoma 17.2%
active: SF-295 CNS 8.22% | M14 melanoma -16.8% | SK-MEL-5 melanoma -17.2%
